In the library only some 4.3% were active in any assay of this set; here they are far more common.
Wnt act = activates Wnt/beta-catenin signaling in a reporter cell assay; AID 743398; activator, plate reader; activation, % at 9.35 µM; actives 1.2% (n = 300,000); in the data active = activation above about 30%, passing the limit was not always enough; inconclusive = no clear call, values can overlap the other calls;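 also: 0% = neutral control wells and 100% = positive control wells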
MLL AF4-AF9 inh = blocks AF4 peptide binding to human AF9 | P42568 | AlphaScreen, biotin-AF4 peptide binding to FLAG-AF9 | inhibition, % at 10 µM | actives 0.47% (n = 350,000) | AID 651704;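 active = every replicate reaching a set inhibition limit, whatever the replicate mean, cut at about 25% in these data; inconclusive = mean inhibition reaches that limit but some replicates miss it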;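 also: 0% = plate neutral control median and 100% = total signal loss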
FGF22 binding = FGF22 (human) thermal shift binding; Q9HCT0; recombinant FGF22 thermal shift, SYPRO orange fluorescence; percent of sucrose octasulfate shift, DMSO zero; activity (Tm shift, normalised), % at 9.99 µM; actives 1.5% (n = 340,000); AID 651658;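 active = mean Tm shift, scaled 0 neutral to 100 positive control, at about 1.3% or above, every replicate too, limit read from the data; inconclusive = no clear call, values can overlap the other calls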
Target sequence (Q9HCT0 whole entry, looked up): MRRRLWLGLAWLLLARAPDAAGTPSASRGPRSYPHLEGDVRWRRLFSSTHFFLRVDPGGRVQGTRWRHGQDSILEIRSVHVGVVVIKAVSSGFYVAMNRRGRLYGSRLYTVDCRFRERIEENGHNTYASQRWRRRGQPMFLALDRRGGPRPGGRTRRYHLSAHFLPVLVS
esBAF inh = SWI/SNF esBAF complex inhibition; mouse ES cells, Bmi1-luciferase knock-in reporter, 24 h; 100% = twice the neutral-well signal; reporter increase, % at 12.5 µM; actives 2% (n = 350,000); in the data active = activation above about 40%; inconclusive = no clear call, values can overlap the other calls;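 also: 0% = median of the plate's neutral control wells and 100% = double that signal; a rise in the Bmi1 reporter signal indicates esBAF inhibition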
MITF TRPM1 HTS = increases MITF-driven TRPM1 promoter luciferase signal; SK-MEL-5 TRPM1-promoter luciferase, 24 h; % of positive control, neutral wells = 0; activation, % at 12.5 µM; actives 0.75% (n = 300,000); AID 588334;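 active = mean activation of at least 80% with every replicate also reaching 80%; inconclusive = mean reaches 80% but some replicate falls short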;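 also: 0% = neutral control wells and 100% = parthenolide positive control wells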
SMARCA2 activ = increases SMARCA2 function in MMTV reporter cells | MG213 cells, MMTV-luciferase reporter, dexamethasone, overnight | actives 1% (n = 370,000) | activation, % at 9.1 µM | AID 652017; in the data active = activation above about 7.8%;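 also: 0% = vehicle wells and 100% = reference activator wells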
* = called active by the depositor; ? = inconclusive; / = no result shown.

SMILES	Wnt act	MLL AF4-AF9 inh	FGF22 binding	esBAF inh	MITF TRPM1 HTS	SMARCA2 activ
CC(C)(C)c1cc(NC(=O)c2ccc(OC3CCCC3)cc2)no1	-2	-12	0	/	36	0
C[C@H]1CN([C@@H](C)CO)C(=O)c2cc(NC(=O)Nc3ccccc3)ccc2O[C@@H]1CN(C)C(=O)Nc1ccc2c(c1)OCO2	/	/	/	-4	/	/
CC(C)Cc1ccc(/C=C/C(=O)NC2CC2)cc1	54*	0	-2	49*	80	5
COc1ccc(NC(=O)Nc2ccc(OC)cc2)cc1	/	/	/	60*	62	6
CN(C)C(=O)c1ccc(-c2ccc3c(c2)[C@@H]2[C@@H](CCN2C(=O)c2ccccc2)[C@H](CO)N3)cc1	/	0	0	3	/	/
COC(=O)C1CN(Cc2cn(Cc3ccccc3)nn2)CCS(=O)(=O)N1Cc1ccc(F)cc1 (stereo unspecified)	/	/	/	/	/	-4
N#Cc1ccc(NC(=O)COC(=O)c2cccc(S(=O)(=O)N3CCCC3)c2)cc1	0	-4	43*	8	/	-3
C[C@@H]1CN([C@@H](C)CO)C(=O)c2cc(NS(=O)(=O)c3ccc(F)cc3)ccc2O[C@@H]1CN(C)C(=O)Nc1ccccc1	/	0	0	1	/	/
CCC(CC)NCCOC(=O)c1ccc([N+](=O)[O-])cc1	-2	26*	0	1	-8	5
CC(C)SCC(=O)Nc1ncc2c(n1)-c1ccccc1CC2	0	-1	44*	7	-5	-2
COc1cccc(C(=O)Nc2cc(C)c3c(=O)oc4ccccc4c3n2)c1	-4	43*	0	-4	9	0
O=C(C[C@H]1CC[C@H]2[C@@H](COC[C@@H](O)CN2C(=O)Nc2ccc(F)cc2)O1)NCCCN1CCOCC1	/	-29	0	1	/	/
C[C@@H]1CCCCO[C@H](CN(C)S(=O)(=O)c2ccccc2)[C@@H](C)CN([C@H](C)CO)C(=O)c2cc(NS(=O)(=O)c3ccccc3)ccc2O1	/	-2	0	1	/	/
Cc1cc(NO)nc(-c2ccc(Br)cc2)n1	/	/	/	51*	64	6
Cc1cccc(S(=O)(=O)N2CCCCN3[C@H](CO)[C@H](c4ccc(-c5ccncc5)cc4)[C@@H]3C2)c1	/	-6	-1	14	/	/
O=C(N/N=C/c1cccs1)c1ccc2ccccc2c1	12	0	0	77*	28	1
O=C(O)c1cccc(-c2noc(-c3cccc(Cl)c3)n2)c1	37*	-4	1	-82	-91	5
O=C(NCC1CCCO1)c1cc2c(s1)CCC2 (stereo unspecified)	6	-2	0	/	9	2
Cc1ccccc1-c1nnc(-c2cccs2)o1	2	0	0	42*	49	1
C=CCSc1nnc2c(n1)OC(c1cccnc1)N(C(C)=O)c1ccccc1-2 (stereo unspecified)	-3	/	/	4	0	2
CCCCC1OC(CCc2ccccc2)CC2=C1C(=O)OC(C)(C)O2 (stereo unspecified)	-3	-6	0	/	/	-4
CO[C@@H]1CN(C)C(=O)c2cc(NC(=O)c3ccccc3)ccc2OC[C@H](C)NC[C@@H]1C	/	-3	0	4	/	/
COc1ccc(NC(=O)Nc2ccccc2C(=O)N2CCCC2)cc1OC	/	/	/	/	/	-5
CC(=O)c1cccc(NC(=O)Nc2ccc3c(c2)OCO3)c1	3	0	0	52*	119*	1
O=C(COC(=O)C1=COCCO1)NC1CCCCCCC1	-1	1	0	/	-7	-1
SMILES	Wnt act	MLL AF4-AF9 inh	FGF22 binding	esBAF inh	MITF TRPM1 HTS	SMARCA2 activ
Cc1ccc(N2CN(CCC3=CCCCC3)CNC2=S)cc1	49*	4	0	-2	/	-2
Cc1ccc(S(=O)(=O)Nc2ccc3c(c2)CC(=O)N([C@@H](C)CO)C[C@H](C)[C@H](CN(C)C(=O)Nc2ccc(F)cc2)O3)cc1	/	-2	0	0	/	/
Cn1c(=O)c(C(=O)c2ccccc2)nc2ccccc21	/	/	/	1	-6	0
O=C(NCCC1=CCCCC1)c1cnc2n(c1=O)CCS2	13	/	/	46*	0	7
O=C(Nc1ccc2c(c1)Cc1ccccc1-2)c1ccc(Br)o1	18	/	/	51*	59	2
C[C@@H]1CN([C@@H](C)CO)C(=O)c2cc(NC(=O)CCC(F)(F)F)ccc2O[C@H]1CN(C)Cc1ccc(Oc2ccccc2)cc1	/	6	0	1	/	/

Bioassay records (PubChem)
